Bioassay records: PubChem, National Center for Advancing Translational Sciences (NCATS)
Cruzain inh Det: cruzain (T. cruzi) inhibition with detergent; P25779; purified cruzain, Z-FR-AMC fluorescence, 0.01% Triton; Potency, µM, for the others: max response, negative = inhibition, usual class: inhibitors; 200,000 tested, 0.43% active; AID 1478;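 note: plate controls were neutral wells for no effect and buffer without enzyme for full effect; nearly all actives have a fitted effect of over 40% in size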
Target sequence (P25779 123-467 limits assumed): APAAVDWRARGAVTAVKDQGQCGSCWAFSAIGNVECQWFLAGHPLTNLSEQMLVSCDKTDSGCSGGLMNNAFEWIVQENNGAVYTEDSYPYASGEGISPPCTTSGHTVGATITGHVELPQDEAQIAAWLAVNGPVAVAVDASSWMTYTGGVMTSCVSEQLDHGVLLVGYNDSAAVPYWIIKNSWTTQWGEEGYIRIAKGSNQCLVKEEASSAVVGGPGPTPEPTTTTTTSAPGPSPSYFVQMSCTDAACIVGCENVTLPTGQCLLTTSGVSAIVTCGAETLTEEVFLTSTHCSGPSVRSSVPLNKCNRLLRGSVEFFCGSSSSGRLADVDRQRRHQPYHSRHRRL
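Purified cruzain (1.5 nM final) was preincubated with compounds for 15 min at room temperature in 100 mM sodium acetate pH 5.5, 5 mM DTT, 0.01% Triton X-100. Reaction started with 2 uM Z-FR-AMC; AMC fluorescence change over 60 s gave activity.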
Cruzain inh noDet: inhibitors of Trypanosoma cruzi cruzain without detergent. P25779. purified cruzain, Z-FR-AMC fluorescence, no detergent. Potency, µM, for inactives: max response, negative = inhibition, hits mostly inhibitors. 200,000 tested, 2.3% active. AID 1476;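 note: plate controls were enzyme without inhibitor for no effect and buffer without enzyme for full effect; nearly all actives have a fitted effect of over 40% in size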
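Purified cruzain at 1.5 nM, pre-incubated 15 min with compound at room temperature in 100 mM sodium acetate pH 5.5, 5 mM DTT, 0.00005% Triton X-100. Reaction started with 2 uM Z-FR-AMC; AMC fluorescence increase over 60 s gives rate.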
* hit, by the source's call; ? = inconclusive. Only some compounds are listed: those with a hit (about 2.5% of all), similar ones and a draw of the others. Calls come from the whole dose curve; as a rule, active = well fitted curve in the direction sought with a large enough effect; inconclusive = small, poorly fitted or top-dose-only effect, or another doubt; inactive = no such curve, though single readings can be large; an effect the other way counts as inactive or inconclusive. Potency is the fitted concentration of half-maximal effect.

SMILES	Cruzain inh Det	Cruzain inh noDet
Nc1nonc1-c1nc2ccccc2n1Cc1ccccc1	-7%	-15%
CCOc1ccccc1NS(=O)(=O)c1c(C)nc2sccn2c1=O	-4%	-8%
CC(C)Oc1ccccc1/C=N/NC(=O)c1ccc(F)cc1	-9%	-5%
COc1ccc(CCNC(=O)CN(c2cc(C(F)(F)F)ccc2Cl)S(C)(=O)=O)cc1	-4%	-6%
CCNc1nc(SCc2ccccc2)nc(N2CCOCC2)n1	-10%	2%
CCOc1ccc(-c2cn3c(n2)sc2cc(C(=O)NCCCN4CCCCC4)ccc23)cc1	-2%	4µM*
Cc1ccc(-c2nc3c(c(SCC(=O)Nc4cccc(C(=O)O)c4)n2)Cc2cccc(C)c2O3)cc1	-1%	-1%
COc1ccc(Cl)cc1C(=O)Nc1ccc2oc(-c3ccc(C(C)(C)C)cc3)nc2c1	1%	16%
CCOc1ccccc1N(CC)C(=O)c1cc2c(=O)n(CC)c3ccccc3c2s1	-2%	?
CCOC(=O)c1c(NC(C)=O)c2c3c(sc2n1Cc1cccc(Cl)c1)CCCC3	-3%	6%
O=C(CSc1nc(-c2ccccc2)c(-c2ccccc2)o1)Nc1nncs1	0%	6%
O=C(Nc1cccc(-c2nc3cccnc3s2)c1)C1c2ccccc2Oc2ccccc21	0%	20µM*
Cc1ccc(C(=O)C(OC(=O)CN2C(=O)c3ccccc3C2=O)c2ccccc2)cc1 (stereo unspecified)	3%	?
COc1cccc(-c2nnc3n2N=C(c2cccc(Br)c2)CS3)c1	3%	7.9µM*
O=c1cc(CN2CCN(c3ccccc3F)CC2)c2cc(O)c(-c3ccccc3)cc2o1	-3%	7.9µM*
CCCCN(CC)C(=O)c1nn(C)c2c1CSc1ccccc1-2	5%	-20%
COc1ccc2ccccc2c1C1CC(=O)N2CN(C3CCCCC3)CSC2=C1C#N (stereo unspecified)	-15%	?
O=C1c2cccc3c(N4CCOCC4)c([N+](=O)[O-])cc(c23)C(=O)N1c1cccc2ccccc12	-9%	13µM*
Cc1ccc(NC(=O)C(=O)NCC(c2cccnc2)N2CCN(Cc3ccccc3)CC2)cc1F (stereo unspecified)	-2%	-15%
Nc1nc(-c2ccc(Cl)cc2Cl)cn1N	14%	-18%
C=Cc1ccc(COc2ccc3oc(-c4ccccc4)c(C(=O)OCC)c3c2)cc1	-6%	32µM*
Cc1nn(-c2ccccc2)c(N2CCCC2)c1/C=N/NC(=O)c1cccc(S(=O)(=O)Nc2ccc(Cl)cc2)c1	-6%	?
COc1ccc(C(=O)C2CN(c3ccccc3)CC2c2ccc(Cl)cc2)cc1 (stereo unspecified)	6%	16µM*
COc1ccc(C)cc1NC(=O)Cn1c(=O)oc2cc(S(=O)(=O)N3CCCCC3)ccc21	-3%	?
Nc1nc(NCc2ccccc2)nc(Nc2cccc(F)c2)c1[N+](=O)[O-]	6%	32µM*
SMILES	Cruzain inh Det	Cruzain inh noDet
Cc1cccc2sc(NC(=O)C3CCN(S(=O)(=O)c4cc([N+](=O)[O-])ccc4Cl)CC3)nc12	-4%	20µM*
Cc1cn2c(=O)cc(COc3ccc(NC(=O)c4ccc(C(C)(C)C)cc4)cc3)nc2s1	-2%	-1%
O=C(N=Nc1c(O)n(Cc2ccccc2)c2ccccc12)c1cc2ccccc2cc1O	-8%	7.9µM*
CCc1c(C)sc2c1CCN(Cc1ccccc1F)C2c1ccccc1 (stereo unspecified)	-9%	-3%
Cc1ccccc1C1CC(=O)Oc2cc(C)c(Br)c(C)c21 (stereo unspecified)	-4%	2%
COc1ccc(Cl)cc1N(CC(=O)N/N=C/c1ccc(OC(C)C)cc1)S(=O)(=O)c1ccc(C)c([N+](=O)[O-])c1	-2%	5µM*
C=CCNC(=O)/C(C#N)=C\c1cc(Cl)c(O)c(OCC)c1	-1%	-4%
CSc1nsc(/C=C/Nc2cccc(Cl)c2)c1C#N	-6%	20µM*
Cc1nc(N/N=C/c2ccccc2)nc(N(C)c2ccccc2)c1[N+](=O)[O-]	-1%	16µM*
CC(C)(C)C1CCc2oc3ccc(NS(=O)(=O)c4cc(Cl)ccc4Cl)cc3c2C1 (stereo unspecified)	-2%	4µM*
COC(=O)c1cc(NC(=O)CC2SC(=Nc3ccccc3)N(CCc3c[nH]c4ccccc34)C2=O)cc(C(=O)OC)c1 (stereo unspecified)	15%	5µM*
Cc1ccc(C(=O)Nc2c(-c3ccccc3)nc3ccccn23)cc1C	-3%	-2%
CCOC(=O)c1c(-c2ccc(C)cc2)csc1NC(=O)C1CC=CCC1C(=O)O (stereo unspecified)	-6%	?
Cc1cc(C(=O)COc2cccc(-n3cnnn3)c2)c(C)n1-c1ccccc1	-7%	20µM*
CN1CCN(c2nc(C#N)cc(-c3ccccc3)n2)CC1	-22%	?
C#CCSc1nc(-c2cccs2)ccc1C#N	-8%	-7%
CC(/C=C1\SC(=S)N(CCCC(=O)Nc2ccc(C(=O)O)c(O)c2)C1=O)=C\c1ccccc1	28µM*	?
COc1cc(NC(=O)COC(=O)CNC(=O)c2ccc(C)cc2)c(C)cc1[N+](=O)[O-]	13µM*	13µM*
COc1ccc(CCNC(=O)c2ccc3c(c2)c(C)c(C)n3Cc2ccccc2)c(OC)c1OC	0%	?
COc1ccc(C)cc1NC(=O)CSc1nc(=O)n(Cc2ccccn2)c2c1CCC2	-4%	?
O=C(COC(=O)/C=C/c1ccc(Cl)cc1)Nc1ccc2c(c1)OCCO2	-1%	-27%
O=C(CC1S/C(=N/N=C/c2cccs2)NC1=O)Nc1ccc(Cl)c(Cl)c1 (stereo unspecified)	-5%	20µM*
Cc1cc(=O)oc2c(O)c(O)ccc12	-12%	-19%
CSc1nc(NCc2ccco2)c2sc3nc(C(C)C)c4c(c3c2n1)CC(C)(C)OC4	-1%	-4%
N#C/C(=C\c1cn(Cc2ccc(F)cc2)c2ccccc12)C(=O)NCc1ccco1	-12%	?
SMILES	Cruzain inh Det	Cruzain inh noDet
O=C(O)CSc1nnc2c3ccccc3c3ccccc3c2n1	-3%	-6%
Cc1ccc(CNC(=O)N2CCC(CN3CCC(C)CC3)CC2)cc1	1%	21%
O=C1/C(=C/c2ccccc2)NC(=S)N1C(c1ccccc1)c1ccccc1	-3%	20µM*
CCOC(=O)c1c(-c2ccc(C)cc2)csc1NC1=NS(=O)(=O)c2ccccc21	-5%	7.9µM*
CCC(C)c1ccc(OCC(=O)O)cc1 (stereo unspecified)	3%	-2%
S=C(Nc1ccc(Oc2ccccc2)cc1)NC1CCCCCC1	-5%	5%
Cn1c(SCC(=O)Nc2cccc(Br)c2)nnc1-c1cc2ccccc2o1	1%	13µM*
COc1cccc(CNC(=O)CN2C(=O)CSc3c2c(C)nn3-c2ccccc2)c1	-3%	-7%
C=C(C)Cn1c(CCNC(=O)CCC)nc2ccccc21	-2%	16µM*
Cc1ccc(-c2nnc(Nc3cccc(C(F)(F)F)c3)c3ccccc23)cc1S(=O)(=O)N1CCOCC1	-3%	2%
COc1cc2c(cc1NC(=O)Nc1cccc(C)c1)oc1ccccc12	18%	?
CCN(CCCNC(=O)c1cc(Nc2ccccc2OC)nc2ccccc12)c1cccc(C)c1	-6%	-15%
COc1ccc(CNC(=O)Cn2ncc3c(=O)oc4ccc(C)cc4c32)c(OC)c1	1%	-7%
